Data on 40 compounds can be found in PubChem BioAssay (NCATS).

Records with an inconclusive call do not appear. Values without a mark were called inactive. The source made the active and inactive calls. The call rests on the fitted dose curve; in most records, active means well fitted activation curve with a large enough effect; inconclusive means small, poorly fitted or top-dose-only effect; inactive means flat fitted curve, though single readings scatter.
Potency means the concentration at half of the fitted maximal effect.

Cellular tumor antigen p53 (Homo sapiens), sequence (P04637 whole entry, looked up): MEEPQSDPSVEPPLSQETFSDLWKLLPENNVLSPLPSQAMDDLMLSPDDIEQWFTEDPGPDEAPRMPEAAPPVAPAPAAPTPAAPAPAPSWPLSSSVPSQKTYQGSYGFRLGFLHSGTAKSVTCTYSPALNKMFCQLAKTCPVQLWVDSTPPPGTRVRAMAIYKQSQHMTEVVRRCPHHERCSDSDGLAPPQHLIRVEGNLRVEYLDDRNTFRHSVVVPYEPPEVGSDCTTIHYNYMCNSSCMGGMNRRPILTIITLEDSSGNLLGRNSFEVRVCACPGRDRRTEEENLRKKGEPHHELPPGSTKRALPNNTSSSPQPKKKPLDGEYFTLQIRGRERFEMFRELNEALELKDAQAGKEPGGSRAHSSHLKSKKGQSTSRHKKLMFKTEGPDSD

The target in this test is Cellular tumor antigen p53 (Homo sapiens) (UniProt P04637). Kind of test: Primary qHTS for small molecule compounds that upregulate eGFP-tagged delta133p53alpha (in C-terminal) cells. (AID 2060324).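 On GFP increase (activation): 0% = DMSO wells and 100% = 57.5 µM 5-azacytidine.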 Conditions: NCI-H358 delta133p53alpha-eGFP (C-terminal tag), GFP fluorescence imaging, 24 h; series mostly up to 57.5 µM; GFP increase (activation): at the top concentration. The text has this:
Assay Development and Screening Technology
National Center for Advancing Translational Sciences (NCATS),
National Institute of Health (NIH), Rockville, Maryland
Cellular senescence (CS) is one of the hallmarks of aging and age-related diseases. Senescent cells are characterized by an irreversible growth arrest, an increase in senescence-associated beta-galactosidase (SA-beta-gal) activity and p16INK4a expression, an activation of the DNA damage response pathways, and the emergence of a senescence-associated secretory phenotype (SASP).
Delta133p53alpha, a human/primate-specific p53 protein isoform, delays or inhibits the induction of CS and SASP in various types of human cells, including progeria-derived fibroblasts, primary normal astrocytes, and CD8+ T lymphocytes. Induction of delta133p53alpha with small molecule compounds may provide therapeutic opportunities for inhibition of senescence/SASP-associated pathologies in progeria syndromes, astrocyte-mediated neuroprotection in neurodegenerative diseases, and possibly prevention and treatment of a wider range of senescence- and aging-associated diseases.
Here we report the development and validation of a cell-based quantitative high throughput screening (qHTS) assay in 1,536-well format. This qHTS assay uses the NCI-H358 cell line with doxycycline-inducible expression of enhanced green fluorescent protein (eGFP)-tagged delta133p53alpha, which allows efficient and highly quantitative measurement of the protein levels.
PROTOCOL TABLE (as described by Inglese J, Shamu CE and Guy RK. 2007)
SEQUENCE No. (e.g., 1, 2, 3, etc.); […] (e.g., Cells, Incubation, Reagent, etc.); VALUE; DESCRIPTION.
1; Cells; 4uL; 800 doxycycline treated cells / well in doxycycline-free media, 1536-well black, clear-bottom low base Aurora microplates.
2; Compounds; 23 nL; Kalypsis pin tool (Wako) equipped with 1536-well pin heads, 5-azacytidine positive control.
3; Incubation; 24 hr; 37C, 5% CO2; 95% relative humidity.
4; Aspiration; 1x; BioTek EL406 washer dispenser (Agilent).
5; Fixing; 3.5% paraformaldehyde, BioTek EL406 washer dispenser (Agilent).
6; Washing; 1x PBS; BioTek EL406 washer dispenser (Agilent).
7; Nuclei staining; 1:1000 dilution of Hoechst 33342 (Thermofisher), BioTek EL406 washer dispenser (Agilent).
8; Incubation; 20 min; in the dark at room temperature.
9; Washing; 2x, 1x PBS (ThermoFisher), BioTek EL406 washer dispenser (Agilent).
10; Reagent; 10 uL; 1x PBS per well, sealed with clear adhesive tape.
11; Detection; Fluorescence, Acumen eX3 laser scanning cytometer (STP Labtech), GFP filters […].
NOTES (numbers refer to sequence numbers above).
1. NCI-H358 cells expressing eGFP-tagged delta133p53alpha were grown in T75 culture flasks and treated with doxycycline for 24h, at 10 ng/ml for eGFP-D133p53a cells (N-terminal cell) and 100 ng/ml for D133p53a-eGFP cells (C-terminal cells). Cells were trypsinized, counted using a Counted 3 Automated Cell Counter (Thermo Fisher), and diluted to a concentration of 200,000 cells/ml. A Multidrop Combi Reagent Dispenser (ThermoFisher) was used to dispense 800 cells/well in […] of doxycycline-free media, into 1536-well black/clear bottom low base plates (AuroraMicroplates).
2. After plating cells, 23 nl of compound library, DMSO vehicle control or positive control (5-azacytidine) were transferred by Pin Tool (Wako). The plate map layout was the same for each plate: (column 1) non-doxycycline treated cells + DMSO vehicle control; (column 2) doxycycline treated cells + DMSO vehicle control baseline; (column 3) doxycycline treated cells + positive control 57.5 uM final concentration 5-azacytidine; (column 4) doxycycline treated cells + serial dilution of 5-azacytidine, 16-point 1:2 titration spanning 1.8 nM to […] final concentration; (columns 5-48) doxycycline treated cells + titration of library compounds.
3. Cells were incubated at 37 °C, 5 % CO2, 95% RH with breathable metal lid for 24h.
4-10. […] […]
A general note: In qHTS, concentration-response curves come from the screen itself.
As to `O=C1NCN(c2ccccc2)C12CCN(CC1COc3ccccc3O1)CC2` (stereo not given), the “GFP increase (activation)” value was 1.8%.

In the case of `O=[N+]([O-])c1ccc2nc(N3CCNCC3)ccc2c1`, the “GFP increase (activation)” value is 13.1%.

`CCCN(CCC)C1CCc2ccc(O)cc2C1` (stereo not given): the “GFP increase (activation)” value is 1.52%.

For `NC1CCc2cc(O)c(O)cc2C1` (stereo not given), the “GFP increase (activation)” value is 15.4%.

Regarding `CN1CCC[C@@H]1Cc1c[nH]c2ccc(Nc3ncccc3[N+](=O)[O-])cc12`, the “GFP increase (activation)” value is 2.66%.

Consider `O=C1CCCN1CC#CCN1CCCC1`, for which the “GFP increase (activation)” value was -7.87%.

As for `COc1ccc(OC)c(C(O)C(C)N)c1` (stereo not given), the “GFP increase (activation)” value was -1.21%.

Take `Oc1ccc2c3c1O[C@H]1c4[nH]c5ccccc5c4C[C@@]4(O)C(C2)N(CC2CC2)CCC314` (stereo not given in full): the “GFP increase (activation)” value is 7.14%.

For the compound `CCCN1CCO[C@@H]2c3cc(O)ccc3OC[C@H]21`, the “GFP increase (activation)” value was -2.78%.

`O=C1CC[C@@]2(O)C3Cc4ccc(O)c5c4C2(CCN3CC2CC2)[C@H]1O5` (stereo not given in full): the “GFP increase (activation)” value was -8.86%.

For `CCN1C[C@@]2(COC)C3[C@@H](OC)C4[C@@H]1C3([C@@H]1C[C@]3(O)[C@H](OC(=O)c5ccccc5)[C@@H]1[C@]4(OC(C)=O)[C@@H](O)[C@@H]3OC)[C@H](OC)C[C@H]2O`, the “GFP increase (activation)” value is -7.11%.

For the compound `CC(=O)[C@H]1CC[C@H]2[C@@H]3CC[C@H]4C[C@](C)(O)CC[C@]4(C)[C@H]3CC[C@]12C`, the “GFP increase (activation)” value was 7.16%.

For `Cn1cnc(CCN)c1`, the “GFP increase (activation)” value is -2.69%.

On to `O=C(N[C@H]1CN2CCC1CC2)c1ccc(Cl)cc1`, for which the “GFP increase (activation)” value was 16.5%.

On to `c1ccc2c(N3CCNCC3)cccc2c1`, for which the “GFP increase (activation)” value is 10.3%.

For `O=S1(=O)N(CCN2CC=C(c3c[nH]c4cc(F)ccc34)CC2)c2cccc3c2N1CCC3`, the “GFP increase (activation)” value is 2.62%.

Regarding `NC(C(=O)O)c1cc(=O)[nH]o1` (stereo not given), the “GFP increase (activation)” value was 19.9%.

Consider `Cc1c2ccncc2c(C)c2c1[nH]c1ccccc12`, for which the Potency is 30.1 µM (active).

With `O=P1(N(CCCl)CCCl)NCCCO1` (stereo not given), the “GFP increase (activation)” value was -2.08%.

As for `NCCCP(=O)(O)O`, the “GFP increase (activation)” value was -1.88%.

Take `Cn1c(CCCC(=O)O)nc2cc(N(CCCl)CCCl)ccc21`: the “GFP increase (activation)” value was 1.47%.

In the case of `C[N+]1(C)CCN(c2ccccc2)CC1`, the “GFP increase (activation)” value was -10%.

Regarding `COC(=O)[C@@H](N)CCCN=C(N)N[N+](=O)[O-]`, the “GFP increase (activation)” value is -6.92%.

On to `C[C@]12N[C@H](Cc3ccccc31)c1ccccc12`, for which the “GFP increase (activation)” value is 3.55%.

With `CCOC(=O)c1ncn2c1[C@@H]1CCCN1C(=O)c1cc(OC)ccc1-2`, the “GFP increase (activation)” value was -4.69%.

In the case of `CN1CCc2cccc(Cl)c2CC1`, the “GFP increase (activation)” value is -14.7%.

Take `CCn1cnc2c(Nc3cccc(Cl)c3)nc(N[C@@H]3CCCC[C@@H]3N)nc21`: the Potency is 5.36 µM (active).

On to `Cc1[nH]c2ccc(O)cc2c1CCN`, for which the “GFP increase (activation)” value was 14.2%.

As for `OC1CCCCC1N1CCC(c2ccccc2)CC1` (stereo not given), the “GFP increase (activation)” value was -2.18%.

Regarding `CNCC(O)c1ccc(O)cc1` (stereo not given), the “GFP increase (activation)” value is 1.82%.

In the case of `CCCC[N+]1(C)C2CC(OC(=O)[C@H](CO)c3ccccc3)CC1C1OC12` (stereo not given in full), the “GFP increase (activation)” value is -0.387%.

For `NC1CC1c1ccccc1` (stereo not given), the “GFP increase (activation)” value is -8.87%.

`CCS(=O)(=O)Nc1cccc(C(=C2CCCCC2)c2cnc[nH]2)c1`: the “GFP increase (activation)” value was 4.71%.

`O=C(O)c1nn(Cc2ccc(Cl)cc2Cl)c2ccccc12`: the “GFP increase (activation)” value was -11.7%.

For the compound `CNCCc1ccc(O)c(O)c1`, the “GFP increase (activation)” value was -5.94%.

Regarding `NN=C(N)N`, the Potency result was “inactive”.

For the compound `CP(=O)(O)C1=CCNCC1`, the “GFP increase (activation)” value is 0.702%.

With `S=C(NC1CCCCC1)N1CCC(c2cnc[nH]2)CC1`, the “GFP increase (activation)” value was -1.14%.

Consider `NCCc1c[nH]c2ccccc12`, for which the “GFP increase (activation)” value was 0.0588%.

`CN1CCc2cc(O)cc3c2[C@H]1Cc1ccc(O)c(O)c1-3`: the “GFP increase (activation)” value is 9.67%.
